In assay [1] the test system is Plasmodium falciparum Sir2 (PF13_0152, Sir2A). The assay can be described thus: pfSir2 binders on small-molecule microarrays, primary screen, biochemical, small-molecule microarray, 635 nm fluorescence (AID 1098).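 Further: score merges spot fluorescence intensity with its signal-to-noise ratio.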 The settings on record: small-molecule microarray binding, fluorescence 635 nm; higher = more signal.
A short description of assay [2]: small-molecule microarray binders of probe aDKK1, primary screen, biochemical, biotinylated probe, 635/667 nm fluorescence (AID 1099).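 Further: score merges 667nm spot fluorescence with signal to noise across triplicate slides.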 Particulars: higher = more signal.
Assay [3] is described as follows: small-molecule microarray binders of probe aCHRDL2, primary screen, biochemical, biotinylated probe, 635/667 nm fluorescence (AID 1100). The settings on record: higher = more signal.
The nature of assay [4]: splicing luciferase reporter signal modulators, primary screen, spliceosome inhibition project, cell-based, HEK293, splice +/- reporter (AID 1101).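 Further: HEK293 cells carrying a splicing-competent luciferase reporter gene; test concentration not given here.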 The settings on record: luminescence, 24 h, higher = more signal, called active from +8 up or from −8 down.
Assay [5] addresses Fibroblast growth factor 10 (Homo sapiens) (UniProt O15520). The assay can be described thus: FGF10 binders on small-molecule microarrays, primary screen, biochemical, small-molecule microarray, 635 nm fluorescence (AID 1102). The settings on record: FGF10 binding, fluorescence 635 nm, higher = more signal.
Assay [6] concerns glycogen synthase kinase-3 (GSK3A per assay name; protocol says GSK3B). The assay can be described thus: GSK3 binders on small-molecule microarrays, primary screen, biochemical, small-molecule microarray, 635 nm fluorescence, GSK3A (AID 1103). Further: the record names both GSK3A and GSK3B. The settings on record: small-molecule microarray binding, fluorescence 635 nm; higher = more signal.
Assay [7] deals with Epidermal growth factor receptor (Homo sapiens) (UniProt P00533). The assay can be described thus: EGFR binders on small-molecule microarrays, primary screen, biochemical, small-molecule microarray, 635 nm fluorescence (AID 1104).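 Further: score merges 667 nm emission intensity with spot signal to noise over triplicate slides.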 Particulars: EGFR binding, higher = more signal.
Epidermal growth factor receptor (Homo sapiens), sequence (P00533 whole entry, looked up): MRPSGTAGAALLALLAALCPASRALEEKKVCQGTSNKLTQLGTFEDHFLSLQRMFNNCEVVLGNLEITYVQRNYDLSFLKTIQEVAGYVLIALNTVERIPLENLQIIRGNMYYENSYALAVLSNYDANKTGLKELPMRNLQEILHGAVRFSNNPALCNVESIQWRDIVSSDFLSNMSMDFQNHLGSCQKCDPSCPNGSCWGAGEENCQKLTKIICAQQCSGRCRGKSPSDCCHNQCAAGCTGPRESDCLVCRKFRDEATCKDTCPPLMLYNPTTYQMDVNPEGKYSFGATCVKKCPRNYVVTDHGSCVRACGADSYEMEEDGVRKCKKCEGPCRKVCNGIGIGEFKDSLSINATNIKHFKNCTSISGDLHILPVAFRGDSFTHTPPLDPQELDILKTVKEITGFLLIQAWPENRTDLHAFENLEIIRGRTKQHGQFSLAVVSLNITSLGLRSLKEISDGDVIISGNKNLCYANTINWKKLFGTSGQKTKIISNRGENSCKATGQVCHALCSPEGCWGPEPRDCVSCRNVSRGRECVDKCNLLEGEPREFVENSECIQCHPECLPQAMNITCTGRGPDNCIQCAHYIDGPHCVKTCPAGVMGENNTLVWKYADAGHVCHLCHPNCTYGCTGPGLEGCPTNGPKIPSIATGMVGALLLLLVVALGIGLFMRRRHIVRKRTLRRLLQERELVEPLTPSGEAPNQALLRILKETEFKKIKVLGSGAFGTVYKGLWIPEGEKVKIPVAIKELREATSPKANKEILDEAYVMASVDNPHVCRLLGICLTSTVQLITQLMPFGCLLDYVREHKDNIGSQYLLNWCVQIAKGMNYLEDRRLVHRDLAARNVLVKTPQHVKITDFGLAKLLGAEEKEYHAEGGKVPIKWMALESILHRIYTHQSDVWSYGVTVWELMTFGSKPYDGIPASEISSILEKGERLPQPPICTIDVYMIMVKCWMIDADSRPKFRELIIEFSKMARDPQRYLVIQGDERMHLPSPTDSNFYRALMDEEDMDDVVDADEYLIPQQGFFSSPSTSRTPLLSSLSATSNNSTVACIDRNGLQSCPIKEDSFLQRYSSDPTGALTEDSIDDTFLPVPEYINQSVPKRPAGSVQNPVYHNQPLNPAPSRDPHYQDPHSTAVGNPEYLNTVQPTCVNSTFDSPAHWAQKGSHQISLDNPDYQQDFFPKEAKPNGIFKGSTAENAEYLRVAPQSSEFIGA
The target of assay [8] is Follistatin-related protein 3 (Homo sapiens) (UniProt O95633). The assay can be described thus: FSTL3 binders on small-molecule microarrays, primary screen, biochemical, small-molecule microarray, 635 nm fluorescence (AID 1105).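 Further: score merges emission near 667 nm and signal to noise per printed spot across three slides.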 The settings on record: FSTL3 binding, higher = more signal.
Follistatin-related protein 3 (Homo sapiens), sequence (O95633 whole entry, looked up): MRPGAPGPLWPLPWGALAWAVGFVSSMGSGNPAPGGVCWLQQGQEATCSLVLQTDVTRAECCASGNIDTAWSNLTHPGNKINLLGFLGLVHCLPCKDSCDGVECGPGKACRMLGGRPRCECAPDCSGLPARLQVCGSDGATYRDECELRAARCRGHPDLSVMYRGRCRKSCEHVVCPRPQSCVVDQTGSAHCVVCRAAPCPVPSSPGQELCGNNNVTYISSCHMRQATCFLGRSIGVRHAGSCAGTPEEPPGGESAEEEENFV
Assay [9] concerns the target Dickkopf-related protein 1 (Homo sapiens) (UniProt O94907). The assay can be described thus: DKK1 binders on small-molecule microarrays, primary screen, biochemical, small-molecule microarray, 635 nm fluorescence scan (AID 1106).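 Further: score merges emission near 667 nm with signal to noise over three replicate slides.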 The settings on record: DKK1 binding, higher = more signal.
Assay [10] concerns Inhibin beta A chain (activin A). The assay can be described thus: INHBA (activin A) binders on microarrays, primary screen, biochemical, small-molecule microarray, 635 nm fluorescence scan (AID 1107).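 Further: mouse activin A protein probed at 4.33 µg/mL on printed slides; score merges bound-protein fluorescence near 667 nm with spot signal-to-noise.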 Particulars: small-molecule microarray binding, higher = more signal.
The subject of assay [11] is Human papillomavirus type 1a protein E7 (residues 44-93). Description: HPV1a E7 fragment binders on microarrays, primary screen, biochemical, small-molecule microarray, residues 44-93, 635 nm fluorescence (AID 1108).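 Further: E7 fragment applied at 1 µg/mL in TBST for 1 h at 4 C; score combines spot fluorescence with its signal to noise ratio.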 The settings on record: small-molecule microarray binding, fluorescence 635 nm; higher = more signal.
Assay [12] is described as follows: modulators of HCV replicon luciferase signal, primary screen, HCV replication inhibitor project, Huh7 cells, luciferase reporter (AID 1109).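 Further: huh7 hepatoma cells harbouring a luciferase neomycin HCV replicon reporter; luciferase luminescence as measure of HCV replicon replication; test concentration not given here.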 Particulars: 48 h, higher = more signal. A general note: Replicon systems follow genome replication, usually without infectious particles.
Assay [13] deals with Left-right determination factor 2 (Homo sapiens) (UniProt O00292). Description: LEFTY2 binders on small-molecule microarrays, primary screen, biochemical, small-molecule microarray, 635 nm fluorescence scan (AID 1110). Particulars: LEFTY2 binding, higher = more signal.
Left-right determination factor 2 (Homo sapiens), sequence (O00292 whole entry, looked up): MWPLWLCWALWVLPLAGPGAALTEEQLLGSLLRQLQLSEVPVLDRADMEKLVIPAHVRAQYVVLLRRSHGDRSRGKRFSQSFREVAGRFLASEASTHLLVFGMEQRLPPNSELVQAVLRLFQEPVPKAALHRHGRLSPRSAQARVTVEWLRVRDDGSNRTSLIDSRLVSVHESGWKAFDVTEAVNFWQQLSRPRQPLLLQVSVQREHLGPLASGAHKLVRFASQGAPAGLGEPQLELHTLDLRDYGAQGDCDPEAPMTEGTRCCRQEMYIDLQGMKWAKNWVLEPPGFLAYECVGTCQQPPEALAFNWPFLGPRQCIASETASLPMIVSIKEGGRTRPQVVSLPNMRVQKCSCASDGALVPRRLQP
Assay [14] has as its target Calmodulin-1 (Homo sapiens) (UniProt P0DP23). Description: CALM1 binders on microarrays, EGTA buffer, profiling panel, biochemical, small-molecule microarray, Cy5-labelled CALM1 (AID 1111).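 Further: labelled calmodulin applied in Tris saline Tween buffer holding calcium plus EGTA and DTT.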 The settings on record: Cy5-CALM1 binding fluorescence, higher = more signal.
For assay [15] the target is unchanged. Description: calcium-bound CALM1 binders on microarrays, profiling panel, artefact control for SMM control-protein annotation, biochemical, small-molecule microarray, Cy5-labelled CALM1, plus calcium (AID 1112).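 Further: score merges spot fluorescence with signal to noise from triplicate slides.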 The settings on record: Cy5-CALM1 binding fluorescence, higher = more signal.
Assay [16] is described as follows: small-molecule microarray binders of probe aWnt5a, primary screen, biochemical, biotinylated probe, 635/667 nm fluorescence (AID 1113).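 Further: score merges 667 nm fluorescence intensity with signal-to-noise per printed feature.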 The settings on record: higher = more signal.
Assay [17] can be described thus: small-molecule microarray binders of probe aShh, primary screen, biochemical, biotinylated probe, 635/667 nm fluorescence (AID 1114).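 Further: probe is biotin-labelled aShh protein from a stem cell growth factor screen; measures binding of labelled protein to compounds printed on the slide; score merges feature fluorescence at 667 nm with signal-to-noise.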 Particulars: higher = more signal.
Assay [18] in a line: small-molecule microarray binders of probe aNog, primary screen, biochemical, biotinylated probe, 635/667 nm fluorescence (AID 1115).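 Further: probe is biotinylated aNog protein used at 0.15 µg/mL for 1 h at 4 C; z-score combines 667 nm fluorescence of each spot with its signal to noise.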 Particulars: higher = more signal.
For assay [19], the target named is Torsin-1A-interacting protein 1 (Homo sapiens) (UniProt Q5JTV8). Description: LAP1 binders from COS7 cell lysate, primary screen, small-molecule microarray, 635/667 nm fluorescence (AID 1116). The settings on record: COS7-hLAP1 lysate binding, 635 nm fluorescence, higher = more signal.
Torsin-1A-interacting protein 1 (Homo sapiens), sequence (Q5JTV8 whole entry, looked up): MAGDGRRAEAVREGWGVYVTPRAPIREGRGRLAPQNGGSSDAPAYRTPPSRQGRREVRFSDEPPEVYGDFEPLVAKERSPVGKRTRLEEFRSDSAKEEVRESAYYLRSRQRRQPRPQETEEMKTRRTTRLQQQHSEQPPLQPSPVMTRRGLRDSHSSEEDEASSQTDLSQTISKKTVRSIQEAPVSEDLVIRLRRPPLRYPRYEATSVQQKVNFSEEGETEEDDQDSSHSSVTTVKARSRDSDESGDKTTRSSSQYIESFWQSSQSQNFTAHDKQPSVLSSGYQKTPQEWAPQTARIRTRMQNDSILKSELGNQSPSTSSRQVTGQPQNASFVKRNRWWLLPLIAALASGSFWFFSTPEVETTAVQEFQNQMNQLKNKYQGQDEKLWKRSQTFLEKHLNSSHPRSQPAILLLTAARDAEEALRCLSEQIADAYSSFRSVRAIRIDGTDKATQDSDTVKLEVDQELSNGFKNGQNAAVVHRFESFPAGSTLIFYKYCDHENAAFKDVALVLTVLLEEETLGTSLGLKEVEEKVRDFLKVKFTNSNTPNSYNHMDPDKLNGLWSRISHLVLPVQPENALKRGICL
Assay [20] addresses Alpha-bungarotoxin (Bungarus multicinctus) (UniProt P60615). The assay can be described thus: alpha-bungarotoxin binders on microarray, profiling panel, artefact control for SMM control protein annotation, biochemical, small-molecule microarray, Alexa647 label, 635/667 nm fluorescence (AID 1117). The settings on record: alpha-BTX-A647 binding fluorescence, higher = more signal.

Each structure is given as a SMILES string. The source made the active and inactive calls.

Alpha-bungarotoxin (Bungarus multicinctus), sequence (P60615 whole entry, looked up): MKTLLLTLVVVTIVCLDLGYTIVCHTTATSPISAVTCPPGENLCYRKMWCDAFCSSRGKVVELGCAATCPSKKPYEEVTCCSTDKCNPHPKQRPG
Dickkopf-related protein 1 (Homo sapiens), sequence (O94907 whole entry, looked up): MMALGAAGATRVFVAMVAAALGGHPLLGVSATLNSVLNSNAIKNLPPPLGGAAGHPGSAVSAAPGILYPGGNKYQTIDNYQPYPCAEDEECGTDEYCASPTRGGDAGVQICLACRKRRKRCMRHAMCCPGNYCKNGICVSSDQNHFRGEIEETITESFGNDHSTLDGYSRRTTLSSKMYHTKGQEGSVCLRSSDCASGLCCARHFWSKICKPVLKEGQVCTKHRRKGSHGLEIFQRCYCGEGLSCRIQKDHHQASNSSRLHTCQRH
Fibroblast growth factor 10 (Homo sapiens), sequence (O15520 whole entry, looked up): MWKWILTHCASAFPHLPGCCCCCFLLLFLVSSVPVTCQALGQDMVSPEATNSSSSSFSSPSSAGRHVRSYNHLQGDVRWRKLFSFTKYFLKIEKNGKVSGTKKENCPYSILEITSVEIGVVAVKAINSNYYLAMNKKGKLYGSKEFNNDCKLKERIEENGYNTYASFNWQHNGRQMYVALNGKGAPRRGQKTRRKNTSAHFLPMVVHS

Turning to `CC1CC/C=C\[C@H]2OC34C=CCN(c5ccc6ccccc6c5)C(=O)[C@H]3N(CCO)C(=O)[C@@H]4C2C(=O)O1` (stereo not given in full), the composite z-score is 1.76 in [1]; -0.122 in assay [2]; 0.915 in [3]; -0.681 in [5]; -0.844 in assay [6]; -1.13 in [7]. The composite z-score in assay [8] was -0.391; in assay [9], -1.02; in assay [10] it was 0.838; in assay [11] it was -0.619; in assay [13], -2.09; in [14], -0.832. For the same compound, the composite z-score in [15] is -0.202; in assay [16] it was -0.205; in assay [17] it was 0.192; in [18], 0.831; in assay [19], 3.26; in assay [20], -1.01. Also, the z-score in [4] was -0.538 (inactive); in assay [12] it was -0.626.

As for `COC(=O)[C@H](Cc1ccccc1)N[C@H](/C=C/C1CC1)[C@@H](O)Cc1ccccc1`, the composite z-score was -0.111 in assay [1]; -0.351 in assay [2]; 0.327 in assay [3]; -0.66 in [5]; -1.22 in [6]; -0.579 in assay [7]. For the same compound, the composite z-score in assay [8] was -0.244; in assay [9], -0.506; in [10], 0.0419; in assay [11] it was -0.636; in [13] it was -0.276; in assay [14], -0.595. Moreover, the composite z-score in assay [15] was -1.08; in [16], -0.237; in [17], 0.14; in assay [18], -0.34; in assay [19], 0.627; in assay [20] it was -0.696. Besides, the z-score in [4] is -1.16 (inactive); in [12], -1.02.

In the case of `CC(c1ccccc1)C(O)C1C=CC2C(=O)N(c3ccccc3)C(=O)C2N1Nc1ccccc1` (stereo not given), the composite z-score in assay [1] worked out at 1.18; in assay [2], 0.807; in assay [3] it was 0.818; in assay [5], 1.4; in [6], 0.297; in [7] it was 0.177. In addition, the composite z-score in assay [8] was 1.46; in [9], -0.0656; in [10], 0.215; in [11], 1.5; in [13] it was -0.0093; in assay [14], 1.5. Moreover, the composite z-score was 0.993 in [15]; -0.0758 in [16]; -0.0702 in assay [17]; 1.44 in assay [18]; 1.11 in assay [19]; 1.98 in assay [20]. The z-score in assay [4] is -0.716 (inactive); in assay [12], -2.44.

For the compound `CN1C(=O)C2C=CC(C(O)c3c(F)cccc3Cl)N(NC(=O)OC(C)(C)C)C2C1=O` (stereo not given), the composite z-score amounted to 1.39 in [1]; 0.868 in assay [2]; 1.09 in assay [3]; 0.458 in assay [5]; 0.891 in assay [6]; 0.307 in [7]. Besides, the composite z-score in assay [8] is 0.649; in [9], -0.438; in [10], 0.449; in assay [11] it was 1.3; in [13] it was -0.0662; in [14], 2.03. The composite z-score is 0.498 in [15]; 0.0718 in assay [16]; -0.167 in assay [17]; 1.46 in [18]; 2.03 in assay [19]; 1.35 in assay [20]. Moreover, the z-score was 1.7 (inactive) in assay [4] and -0.28 in assay [12].

Consider `CCOC(=O)C1=CCC(c2ccc(F)cc2)N(S(=O)(=O)c2ccc(C)cc2)C1` (stereo not given), for which the composite z-score is 0.12 in assay [1]; 0.582 in assay [2]; 0.291 in assay [3]; -0.0564 in assay [5]; 0.265 in [6]; 0.192 in assay [7]. In addition, the composite z-score in assay [8] was determined as 0.249; in assay [9], 0.127; in [10], 1.01; in assay [11], 0.683; in assay [13], 0.105; in [14] it was 0.0017. Moreover, the composite z-score was 0.0535 in assay [15]; -0.184 in assay [16]; -0.167 in assay [17]; -0.494 in assay [18]; 0.612 in assay [19]; 0.25 in [20]. Moreover, the z-score in assay [4] is 0.0136 (inactive); in assay [12], -1.81.

As to `CCCCC(=C=CC[C@@H](O)c1cccc(OCCO)c1)C[C@@H](O)c1ccccn1`, the composite z-score in [1] is 1.6; in [2], -0.132; in assay [3], -0.387; in assay [5] it was 1.06; in assay [6], 0.839; in [7], -0.181. The composite z-score in assay [8] was determined as 1.07; in assay [9] it was 0.168; in [10], 0.869; in [11] it was 1.35; in [13] it was 0.229; in assay [14], 1.16. For the same compound, the composite z-score in assay [15] was -0.946; in assay [16] it was -0.0735; in [17], -0.0553; in assay [18], 0.144; in assay [19], 1.25; in assay [20], 1.16. In addition, the z-score in [4] is -0.123 (inactive); in assay [12] it was -0.617.

The values are drawn from PubChem BioAssay.
